Data taken from PubChem BioAssay AID1751 (National Center for Advancing Translational Sciences (NCATS), 2009).
Where “and” joins values, the source holds several entries; their conditions need not be identical. Identical values can stand only once. Inconclusive results are not listed. A number with no mark means an inactive call. Calls of active or inactive are those of the source. Calls follow the shape of the dose curve; as a rule, active = well fitted activation curve with a large enough effect; inconclusive = small, poorly fitted or top-dose-only effect; inactive = no such curve, though single readings can be large or run the other way.

Molecular target: Pyruvate kinase PKM (Homo sapiens) (UniProt P14618)
Assay: Confirmation Concentration-Response Assay for Activators of Human Muscle isoform 2 Pyruvate Kinase
Conditions: purified hPK-M2, Kinase-Glo ATP luminescence, 1 h; series mostly up to 57.5 µM; activation (negative = inhibition): at the top concentration
Description: NIH Chemical Genomics Center [NCGC] Matthew G. Vander Heiden, M.D., Ph.D. [Harvard Medical School, 77 Avenue Louis Pasteur, Boston, MA 02115] MLPCN Grant: 1 R03 MH085679-01 NCGC Assay Overview: Human pyruvate kinase muscle 2 (hPK-M2) enzyme was supplied as a highly purified (>95% pure) preparation from Harvard Medical School and assayed for its ability to generate ATP from ADP using phosphoenolpyruvate (PEP) as a substrate. ATP generation was detected in a coupled reaction by luciferase-mediated luminescence, an ATP-dependent process. Pyruvate kinase substrates, PEP and ADP, were present in the assay at Km and approximately 10-fold below Km respectively. The enzyme was assayed at an intermediate level of activity to screen for both inhibitors and activators.
NCGC Assay Protocol Summary: Three uL of substrate mix (at r.t.) in assay buffer (50 mM Imidazole pH7.2, 50 mM KCl, 7 mM MgCl2, 0.01% Tween 20, 0.05% BSA) was dispensed into white solid bottom 1,536 well microtiter plates so that the final concentrations of substrates in the assay were 0.1 mM ADP and 0.5 mM PEP. 23 nL of compound were delivered by a pin tool and 1 uL of enzyme mix (final concentration of 0.1 nM) in assay buffer (4 degree Celsius) was added. Plates were incubated at room temperature for 1 hour. Two uL of detection mix (Kinase-Glo, Promega; at 4 degree Celsius protected from light) was added and luminescence read by a ViewLux (Perkin Elmer) at 1 second exposure/plate. Data were normalized to the uninhibited (column 3) and AC100 inhibition (no enzyme in column 2). To monitor activation, the first column contained a titration of the activator, NCGC00031955-03 (16-point 1:2 dilutions in duplicate starting at 57 uM) and the first 16 rows of column 4 contained 57 uM of NCGC00031955-03.

Chain of Pyruvate kinase PKM (Homo sapiens) (P14618 whole entry, looked up, canonical isoform): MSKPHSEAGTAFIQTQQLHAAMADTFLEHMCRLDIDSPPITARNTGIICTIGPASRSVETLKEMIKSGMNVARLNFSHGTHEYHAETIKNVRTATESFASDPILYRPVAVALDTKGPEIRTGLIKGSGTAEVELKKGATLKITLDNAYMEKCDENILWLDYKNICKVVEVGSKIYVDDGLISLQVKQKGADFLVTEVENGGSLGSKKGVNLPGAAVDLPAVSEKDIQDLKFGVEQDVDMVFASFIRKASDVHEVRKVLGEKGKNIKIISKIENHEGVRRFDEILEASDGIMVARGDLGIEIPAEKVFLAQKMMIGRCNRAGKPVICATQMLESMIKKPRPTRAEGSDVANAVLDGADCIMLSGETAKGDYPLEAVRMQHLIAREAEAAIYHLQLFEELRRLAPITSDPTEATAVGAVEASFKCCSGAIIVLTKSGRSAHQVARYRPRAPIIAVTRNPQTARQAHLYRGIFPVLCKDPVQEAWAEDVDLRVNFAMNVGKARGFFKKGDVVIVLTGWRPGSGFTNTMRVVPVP

Row | SMILES | Potency | activation (negative = inhibition) [%]
1 | Cc1cc2c(s1)c1c(C)nn(Cc3ccccc3F)c(=O)c1n2C | 20100 nM (active) | 
2 | O=S(=O)(c1cccc(F)c1)N1CCN(S(=O)(=O)c2ccc3c(c2)OCCO3)CC1 | 284 nM (active) | 
3 | COc1ccc(S(=O)(=O)N2CCN(S(=O)(=O)c3ccc4c(c3)OCCO4)CC2)cc1 | 80 nM (active) | 
4 | Cn1c2cc(C#N)sc2c2cnn(Cc3ccccc3F)c(=O)c21 | 11.3 µM (active) and 22.5 nM (active) | 
5 | Cc1cc2c(s1)c1cnn(Cc3ccc(Cl)cc3)c(=O)c1n2C | 201 nM (active) | 
6 | O=S(=O)(NCCCCCCNS(=O)(=O)c1c(F)cccc1F)c1ccc2c(c1)OCCO2 | 4010 nM (active) | 
7 | Cc1cc2c(s1)c1cnn(Cc3cccc(Cn4ncc5c6sc(C)cc6n(C)c5c4=O)c3F)c(=O)c1n2C | 16000 nM (active) | 
8 | Cc1cc(C)nc(SCCc2ccncc2)n1 |  | -4.36
9 | COC(=O)CSC1=NS(=O)(=O)c2ccccc21 |  | -29.2
10 | Cc1cc2c(s1)c1cnn(Cc3ccc(C(C)C)cc3)c(=O)c1n2C | 63.5 nM (active) | 
11 | CCCc1noc(-c2ccc(-c3ccccc3)cc2)n1 |  | -42.9
12 | Cc1cc2[nH]c3c(=O)n(Cc4ccccc4F)ncc3c2s1 |  | 28.4
13 | O=S(=O)(c1ccc2c(c1)OCO2)N1CCN(S(=O)(=O)c2c(F)cccc2F)CC1 | 127 nM (active) | 
14 | Cc1nc2ccc(S(=O)(=O)N3CCN(S(=O)(=O)c4c(F)cccc4F)CC3)cc2s1 | 63.5 nM (active) | 
15 | Cc1cc2c(s1)c1cnn(Cc3ccc(F)cc3)c(=O)c1n2C | 25.3 nM (active) | 
16 | COc1cc(F)c(S(=O)(=O)N2CCN(S(=O)(=O)c3ccc4c(c3)OCCO4)CC2)c(F)c1 | 17.9 nM (active) | 
17 | O=C(c1ccc2c(c1)OCCO2)N1CCN(S(=O)(=O)c2c(F)cccc2F)CC1 |  | 8.54

Row | SMILES | Potency | activation (negative = inhibition) [%]
18 | O=S(=O)(c1ccc2ccccc2c1)N1CCN(S(=O)(=O)c2c(F)cccc2F)CC1 | 56.6 nM (active) | 
19 | Cn1c2cc(S(C)=O)sc2c2cnn(Cc3ccccc3F)c(=O)c21 (stereo not drawn) | 16 nM (active) | 
20 | Cc1ccc(Cn2ncc3c4sc(C)cc4n(C)c3c2=O)c(C)c1 | 56.6 nM (active) | 
21 | Cc1cc2c(s1)c1cnn(Cc3ccccc3)c(=O)c1n2C | 45 nM (active) | 
22 | CCCc1cc(F)c(S(=O)(=O)N2CCN(S(=O)(=O)c3ccc4c(c3)OCCO4)CC2)cc1F | 800 nM (active) | 
23 | Nc1cccc(-c2cn3cc(C(F)(F)F)cc(Cl)c3n2)c1 |  | -66.6
24 | O=S(=O)(c1ccc2c(c1)OCCCO2)N1CCN(S(=O)(=O)c2c(F)cccc2F)CC1 | 80 nM (active) | 
25 | Cn1c2ccsc2c2cnn(Cc3ccccc3F)c(=O)c21 | 318 nM (active) | 
26 | CC(C)c1cc2c(s1)c1cnn(Cc3ccccc3F)c(=O)c1n2C | 101 nM (active) | 
27 | O=S(=O)(c1ccc2c(c1)OCCO2)N1CCN(S(=O)(=O)c2cc(F)c(F)cc2F)CC1 | 71.3 nM (active) | 
28 | Cn1c2cc([N+](=O)[O-])sc2c2cnn(Cc3ccccc3F)c(=O)c21 | 12.7 nM (active) | 
29 | Cc1cc2c(s1)c1cnn(Cc3c(F)cccc3Cl)c(=O)c1n2C | 40.1 nM (active) | 
30 | CCOC(=O)CSc1nc2cc(OC)ccc2cc1C#N |  | -13.5
31 | CC(=O)c1cc2c(s1)c1cnn(Cc3ccccc3F)c(=O)c1n2C | 7.1 nM (active) | 
32 | Cc1cc2c(s1)c1cnn(Cc3ccccc3F)c(=O)c1n2C | 40.1 nM (active) | 
33 | O=C(CN1C(=O)N/C(=C\c2cccn2-c2cccc(C(=O)O)c2)C1=O)Nc1ccccc1F |  | 22
